Assays:
Test in all cases: DAPPL (digital affinity profiling via proximity ligation, sequencing); 10 mM Tris-HCl pH 7.5, 50 mM NaCl, 1 mM DTT, 4% glycerol, room temperature, 30 min; GST-TFs on glutathione beads, 16-mer random dsDNA library, 0.1% formaldehyde crosslink after washing; high values mean tight binding
FLI1 = target: T1, FLI1 (Homo sapiens, UniProt Q01543 1-452); details: protein: recombinant; tags: N-terminal GST; dsDNA, one strand shown
T1 sequence: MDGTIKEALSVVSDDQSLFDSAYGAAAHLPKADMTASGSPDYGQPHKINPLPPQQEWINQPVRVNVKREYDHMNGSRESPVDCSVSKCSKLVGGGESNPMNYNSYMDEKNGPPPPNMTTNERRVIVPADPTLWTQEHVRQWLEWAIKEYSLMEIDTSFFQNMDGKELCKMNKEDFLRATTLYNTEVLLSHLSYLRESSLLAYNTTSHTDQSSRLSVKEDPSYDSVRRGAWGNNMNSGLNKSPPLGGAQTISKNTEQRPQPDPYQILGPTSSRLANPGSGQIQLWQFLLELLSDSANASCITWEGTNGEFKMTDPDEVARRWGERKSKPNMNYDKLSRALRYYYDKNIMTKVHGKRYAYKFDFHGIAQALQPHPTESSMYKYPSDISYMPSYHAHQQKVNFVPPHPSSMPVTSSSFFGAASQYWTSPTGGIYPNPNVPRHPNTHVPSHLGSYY
How it was run: (§1)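 In yeast, human transcription factors were expressed with a GST fusion, then pulled down on glutathione beads and given DNA barcodes. Pooled with a tag-only sample, they were exposed to 200 nmole of a 16-mer random double-stranded DNA library (Tris/NaCl/DTT/glycerol buffer, room temperature, 30 min), washed, crosslinked with 0.1% formaldehyde, proximity-ligated using BsaI/T4 ligase for 1 h at 37 °C, PCR-amplified and read on an Illumina NextSeq500. Each hexamer's frequency of reads for a factor, divided by the matching frequency for the tag-only sample, gives the binding signal.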

ELK1 = target: T2, ELK1 (Homo sapiens, UniProt P19419 1-428); details: protein: recombinant; tags: N-terminal GST; dsDNA, one strand shown
T2 sequence: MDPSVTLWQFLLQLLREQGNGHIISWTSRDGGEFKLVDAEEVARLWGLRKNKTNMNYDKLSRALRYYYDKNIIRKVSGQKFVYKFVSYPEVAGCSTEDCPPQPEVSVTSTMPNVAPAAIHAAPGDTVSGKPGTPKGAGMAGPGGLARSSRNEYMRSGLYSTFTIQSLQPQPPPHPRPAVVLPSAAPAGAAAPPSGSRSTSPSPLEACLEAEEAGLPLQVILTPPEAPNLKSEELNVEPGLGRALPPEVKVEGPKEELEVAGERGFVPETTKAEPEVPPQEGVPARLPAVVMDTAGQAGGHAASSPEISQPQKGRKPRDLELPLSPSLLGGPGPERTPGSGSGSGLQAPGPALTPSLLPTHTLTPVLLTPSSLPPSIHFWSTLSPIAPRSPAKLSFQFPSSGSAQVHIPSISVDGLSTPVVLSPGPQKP
How it was run: as §1

GABPA = target: T3, GABPA (Homo sapiens, UniProt Q06546 1-454); details: protein: recombinant; tags: N-terminal GST; dsDNA, one strand shown
T3 sequence: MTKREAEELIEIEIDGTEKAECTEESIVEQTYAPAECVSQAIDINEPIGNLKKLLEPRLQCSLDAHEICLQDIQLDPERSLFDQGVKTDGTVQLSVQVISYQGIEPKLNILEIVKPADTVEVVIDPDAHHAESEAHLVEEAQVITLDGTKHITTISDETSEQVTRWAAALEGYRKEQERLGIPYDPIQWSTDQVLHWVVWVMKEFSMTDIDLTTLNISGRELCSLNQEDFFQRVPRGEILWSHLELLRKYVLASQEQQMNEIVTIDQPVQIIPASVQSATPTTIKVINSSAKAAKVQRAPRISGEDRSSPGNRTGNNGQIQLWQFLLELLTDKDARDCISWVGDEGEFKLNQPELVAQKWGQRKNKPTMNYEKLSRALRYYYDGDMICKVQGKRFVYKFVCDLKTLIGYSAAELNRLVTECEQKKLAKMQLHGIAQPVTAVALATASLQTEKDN
How it was run: as §1

ERG = target: T4, ERG (Homo sapiens, UniProt P11308 1-479); details: protein: recombinant; tags: N-terminal GST; dsDNA, one strand shown
T4 sequence: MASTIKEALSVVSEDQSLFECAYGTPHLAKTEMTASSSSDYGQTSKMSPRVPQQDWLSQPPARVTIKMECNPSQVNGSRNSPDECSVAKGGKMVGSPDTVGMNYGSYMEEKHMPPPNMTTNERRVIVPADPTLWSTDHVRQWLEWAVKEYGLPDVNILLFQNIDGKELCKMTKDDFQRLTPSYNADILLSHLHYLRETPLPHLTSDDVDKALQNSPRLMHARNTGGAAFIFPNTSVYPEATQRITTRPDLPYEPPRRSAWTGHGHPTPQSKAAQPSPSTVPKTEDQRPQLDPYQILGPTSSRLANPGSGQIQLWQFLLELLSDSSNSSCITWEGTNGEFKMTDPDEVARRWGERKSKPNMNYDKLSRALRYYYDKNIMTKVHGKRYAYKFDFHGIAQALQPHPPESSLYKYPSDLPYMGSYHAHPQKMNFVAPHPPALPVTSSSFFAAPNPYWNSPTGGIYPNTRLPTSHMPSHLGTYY
How it was run: as §1

ELF1 = ELF1 (Homo sapiens, UniProt P32519 1-619); details: protein: recombinant; tags: N-terminal GST; dsDNA, one strand shown
How it was run: as §1

EHF = target: T5, EHF (Homo sapiens, UniProt Q9NZC4 1-300); details: protein: recombinant; tags: N-terminal GST; dsDNA, one strand shown
T5 sequence: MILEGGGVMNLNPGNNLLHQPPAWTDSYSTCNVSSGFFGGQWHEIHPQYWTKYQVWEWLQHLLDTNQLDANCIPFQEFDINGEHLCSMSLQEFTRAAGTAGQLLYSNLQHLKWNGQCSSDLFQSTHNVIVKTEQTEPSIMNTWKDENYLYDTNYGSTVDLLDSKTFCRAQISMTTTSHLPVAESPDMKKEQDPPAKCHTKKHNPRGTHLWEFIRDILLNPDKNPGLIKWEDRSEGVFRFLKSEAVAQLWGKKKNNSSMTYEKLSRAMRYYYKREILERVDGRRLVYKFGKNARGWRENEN
How it was run: as §1

SPI1 = SPI1 (Homo sapiens, UniProt P17947 1-270); details: protein: recombinant; tags: N-terminal GST; dsDNA, one strand shown
How it was run: as §1

SPIB = SPIB (Homo sapiens, UniProt Q01892 1-262); details: protein: recombinant; tags: N-terminal GST; dsDNA, one strand shown
How it was run: as §1

ELK3 = target: T6, ELK3 (Homo sapiens, UniProt P41970 1-407); details: protein: recombinant; tags: N-terminal GST; dsDNA, one strand shown
T6 sequence: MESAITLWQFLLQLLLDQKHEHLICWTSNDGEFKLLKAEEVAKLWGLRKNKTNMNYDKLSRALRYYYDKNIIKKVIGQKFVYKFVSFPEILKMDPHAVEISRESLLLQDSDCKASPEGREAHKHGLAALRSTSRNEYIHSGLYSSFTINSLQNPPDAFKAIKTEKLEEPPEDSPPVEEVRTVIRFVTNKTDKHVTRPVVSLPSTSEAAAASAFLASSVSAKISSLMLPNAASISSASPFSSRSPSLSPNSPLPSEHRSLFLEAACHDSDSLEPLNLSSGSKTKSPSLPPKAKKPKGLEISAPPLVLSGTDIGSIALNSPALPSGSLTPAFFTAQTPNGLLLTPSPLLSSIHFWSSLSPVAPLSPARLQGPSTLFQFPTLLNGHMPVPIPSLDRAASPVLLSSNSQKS
How it was run: as §1

FEV = target: T7, FEV (Homo sapiens, UniProt Q99581 1-238); details: protein: recombinant; tags: N-terminal GST; dsDNA, one strand shown
T7 sequence: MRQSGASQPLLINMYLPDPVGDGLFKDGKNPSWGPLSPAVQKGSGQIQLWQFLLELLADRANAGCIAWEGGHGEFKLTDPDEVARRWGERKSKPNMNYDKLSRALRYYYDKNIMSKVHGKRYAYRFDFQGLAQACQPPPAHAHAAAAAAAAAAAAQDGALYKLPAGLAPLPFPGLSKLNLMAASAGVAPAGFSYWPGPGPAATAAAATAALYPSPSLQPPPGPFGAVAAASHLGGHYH
How it was run: as §1

ETV5 = ETV5 (Homo sapiens, UniProt P41161 1-510); details: protein: recombinant; tags: N-terminal GST; dsDNA, one strand shown
How it was run: as §1

HSF1 = HSF1 (Homo sapiens, UniProt Q00613 1-529); details: protein: recombinant; tags: N-terminal GST; chain copies: 3; dsDNA, one strand shown
How it was run: as §1

SPIC = target: T8, SPIC (Homo sapiens, UniProt Q8N5J4 1-248); details: protein: recombinant; tags: N-terminal GST; dsDNA, one strand shown
T8 sequence: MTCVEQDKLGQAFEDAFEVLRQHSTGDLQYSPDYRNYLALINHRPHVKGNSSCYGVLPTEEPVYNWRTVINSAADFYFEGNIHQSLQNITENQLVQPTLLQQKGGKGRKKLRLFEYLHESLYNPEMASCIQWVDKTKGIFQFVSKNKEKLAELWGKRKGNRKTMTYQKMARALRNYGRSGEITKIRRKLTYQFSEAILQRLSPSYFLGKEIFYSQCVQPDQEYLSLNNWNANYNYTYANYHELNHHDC
How it was run: as §1

ELF4 = ELF4 (Homo sapiens, UniProt Q99607 1-663); details: protein: recombinant; tags: N-terminal GST; dsDNA, one strand shown
How it was run: as §1

ELK4 = target: T9, ELK4 (Homo sapiens, UniProt P28324-2 1-405); details: protein: recombinant; tags: N-terminal GST; dsDNA, one strand shown
T9 sequence: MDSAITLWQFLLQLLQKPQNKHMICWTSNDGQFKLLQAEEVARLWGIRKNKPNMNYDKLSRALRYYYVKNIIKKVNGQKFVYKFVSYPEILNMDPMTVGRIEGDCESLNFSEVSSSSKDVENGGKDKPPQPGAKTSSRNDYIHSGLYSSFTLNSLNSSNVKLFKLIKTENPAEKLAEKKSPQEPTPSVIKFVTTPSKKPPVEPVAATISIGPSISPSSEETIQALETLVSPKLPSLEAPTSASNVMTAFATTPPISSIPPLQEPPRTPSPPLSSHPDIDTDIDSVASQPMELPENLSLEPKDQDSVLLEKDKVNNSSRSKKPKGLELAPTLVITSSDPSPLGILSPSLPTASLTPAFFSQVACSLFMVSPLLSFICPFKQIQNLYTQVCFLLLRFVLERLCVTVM
How it was run: as §1

ETV2 = target: T10, ETV2 (Homo sapiens, UniProt O00321 1-342); details: protein: recombinant; tags: N-terminal GST; dsDNA, one strand shown
T10 sequence: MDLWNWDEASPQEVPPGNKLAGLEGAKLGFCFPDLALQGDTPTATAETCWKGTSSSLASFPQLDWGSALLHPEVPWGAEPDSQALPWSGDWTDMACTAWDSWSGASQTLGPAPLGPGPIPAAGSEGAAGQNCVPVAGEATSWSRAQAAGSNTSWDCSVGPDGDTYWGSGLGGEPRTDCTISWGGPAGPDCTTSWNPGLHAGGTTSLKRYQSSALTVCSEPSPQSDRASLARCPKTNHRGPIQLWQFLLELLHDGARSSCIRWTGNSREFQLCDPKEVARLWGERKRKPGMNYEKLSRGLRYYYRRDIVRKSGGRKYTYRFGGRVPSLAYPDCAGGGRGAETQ
How it was run: as §1

ELF3 = target: T11, ELF3 (Homo sapiens, UniProt P78545 1-371); details: protein: recombinant; tags: N-terminal GST; dsDNA, one strand shown
T11 sequence: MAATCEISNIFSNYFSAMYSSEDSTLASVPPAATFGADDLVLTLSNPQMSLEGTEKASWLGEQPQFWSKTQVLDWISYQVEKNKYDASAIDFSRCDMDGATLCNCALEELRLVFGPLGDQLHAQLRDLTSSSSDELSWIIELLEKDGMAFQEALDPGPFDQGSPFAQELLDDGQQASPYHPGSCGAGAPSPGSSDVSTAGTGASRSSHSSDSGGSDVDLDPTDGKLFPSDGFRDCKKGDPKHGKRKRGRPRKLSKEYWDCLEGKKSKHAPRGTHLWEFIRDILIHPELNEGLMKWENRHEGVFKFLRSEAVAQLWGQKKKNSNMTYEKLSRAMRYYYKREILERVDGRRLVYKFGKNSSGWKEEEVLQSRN
How it was run: as §1

CRX = CRX (Homo sapiens, UniProt O43186 1-299); details: protein: recombinant; tags: N-terminal GST; dsDNA, one strand shown
How it was run: as §1

ETV1 = ETV1 (Homo sapiens, UniProt P50549 1-477); details: protein: recombinant; tags: N-terminal GST; dsDNA, one strand shown
How it was run: as §1

Sequence of ELF1 (P32519 whole entry): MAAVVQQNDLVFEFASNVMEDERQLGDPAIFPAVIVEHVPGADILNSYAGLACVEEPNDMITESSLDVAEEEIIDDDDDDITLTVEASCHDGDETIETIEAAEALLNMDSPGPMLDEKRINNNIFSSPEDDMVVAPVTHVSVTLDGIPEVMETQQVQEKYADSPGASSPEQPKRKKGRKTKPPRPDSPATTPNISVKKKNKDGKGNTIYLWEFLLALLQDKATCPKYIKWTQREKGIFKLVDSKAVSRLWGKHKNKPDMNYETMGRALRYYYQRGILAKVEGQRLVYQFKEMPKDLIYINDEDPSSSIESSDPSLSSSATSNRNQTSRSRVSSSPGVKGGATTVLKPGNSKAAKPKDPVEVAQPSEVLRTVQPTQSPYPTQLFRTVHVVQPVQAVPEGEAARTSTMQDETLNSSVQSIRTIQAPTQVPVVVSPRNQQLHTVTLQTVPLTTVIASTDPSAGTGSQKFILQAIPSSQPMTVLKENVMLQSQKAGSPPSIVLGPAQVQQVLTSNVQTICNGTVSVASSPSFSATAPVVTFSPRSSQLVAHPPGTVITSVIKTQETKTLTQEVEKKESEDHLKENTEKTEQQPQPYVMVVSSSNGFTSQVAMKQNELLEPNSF
Sequence of HSF1 (Q00613 whole entry): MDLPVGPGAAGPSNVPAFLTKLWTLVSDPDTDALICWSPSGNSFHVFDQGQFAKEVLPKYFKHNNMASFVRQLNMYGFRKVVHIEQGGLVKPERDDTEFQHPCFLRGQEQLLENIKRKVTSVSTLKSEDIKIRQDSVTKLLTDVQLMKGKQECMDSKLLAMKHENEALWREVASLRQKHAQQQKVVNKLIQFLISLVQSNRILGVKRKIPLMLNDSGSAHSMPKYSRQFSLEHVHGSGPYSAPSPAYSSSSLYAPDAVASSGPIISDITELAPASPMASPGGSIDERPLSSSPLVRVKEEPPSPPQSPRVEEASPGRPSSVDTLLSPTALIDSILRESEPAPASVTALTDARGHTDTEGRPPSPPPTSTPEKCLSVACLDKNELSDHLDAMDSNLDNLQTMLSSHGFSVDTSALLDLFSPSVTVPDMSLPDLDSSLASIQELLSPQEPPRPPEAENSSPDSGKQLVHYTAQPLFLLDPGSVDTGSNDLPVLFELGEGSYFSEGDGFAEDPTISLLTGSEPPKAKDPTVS
Sequence of SPIB (Q01892 whole entry): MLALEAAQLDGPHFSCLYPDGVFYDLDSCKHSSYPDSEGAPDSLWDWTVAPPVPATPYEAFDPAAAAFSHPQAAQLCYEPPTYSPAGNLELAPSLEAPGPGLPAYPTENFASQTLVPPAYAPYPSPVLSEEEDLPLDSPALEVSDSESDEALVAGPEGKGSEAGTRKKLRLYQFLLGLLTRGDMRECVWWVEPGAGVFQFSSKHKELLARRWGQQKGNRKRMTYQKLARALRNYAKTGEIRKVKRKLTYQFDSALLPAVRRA
Sequence of CRX (O43186 whole entry): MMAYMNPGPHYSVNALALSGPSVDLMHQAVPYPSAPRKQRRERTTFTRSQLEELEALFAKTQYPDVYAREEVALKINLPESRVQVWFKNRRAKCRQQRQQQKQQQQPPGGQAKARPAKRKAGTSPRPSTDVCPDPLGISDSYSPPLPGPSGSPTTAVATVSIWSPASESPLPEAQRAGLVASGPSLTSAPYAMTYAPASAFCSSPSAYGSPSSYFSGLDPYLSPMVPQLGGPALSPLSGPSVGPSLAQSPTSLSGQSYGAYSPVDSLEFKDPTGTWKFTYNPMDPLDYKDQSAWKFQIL
Sequence of ETV1 (P50549 whole entry): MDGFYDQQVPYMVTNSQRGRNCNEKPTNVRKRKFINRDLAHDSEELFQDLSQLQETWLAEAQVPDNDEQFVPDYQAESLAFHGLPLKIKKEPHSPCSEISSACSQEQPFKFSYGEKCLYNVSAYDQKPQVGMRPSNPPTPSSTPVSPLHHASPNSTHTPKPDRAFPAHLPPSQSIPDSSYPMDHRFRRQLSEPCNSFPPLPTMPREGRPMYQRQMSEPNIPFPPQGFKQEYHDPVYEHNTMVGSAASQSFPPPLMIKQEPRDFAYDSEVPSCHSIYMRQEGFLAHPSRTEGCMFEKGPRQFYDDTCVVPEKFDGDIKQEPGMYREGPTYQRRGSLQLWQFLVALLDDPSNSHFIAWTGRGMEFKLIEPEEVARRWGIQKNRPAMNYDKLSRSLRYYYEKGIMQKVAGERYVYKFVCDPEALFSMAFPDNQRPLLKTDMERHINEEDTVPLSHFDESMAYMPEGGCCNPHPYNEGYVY
Sequence of ELF4 (Q99607 whole entry): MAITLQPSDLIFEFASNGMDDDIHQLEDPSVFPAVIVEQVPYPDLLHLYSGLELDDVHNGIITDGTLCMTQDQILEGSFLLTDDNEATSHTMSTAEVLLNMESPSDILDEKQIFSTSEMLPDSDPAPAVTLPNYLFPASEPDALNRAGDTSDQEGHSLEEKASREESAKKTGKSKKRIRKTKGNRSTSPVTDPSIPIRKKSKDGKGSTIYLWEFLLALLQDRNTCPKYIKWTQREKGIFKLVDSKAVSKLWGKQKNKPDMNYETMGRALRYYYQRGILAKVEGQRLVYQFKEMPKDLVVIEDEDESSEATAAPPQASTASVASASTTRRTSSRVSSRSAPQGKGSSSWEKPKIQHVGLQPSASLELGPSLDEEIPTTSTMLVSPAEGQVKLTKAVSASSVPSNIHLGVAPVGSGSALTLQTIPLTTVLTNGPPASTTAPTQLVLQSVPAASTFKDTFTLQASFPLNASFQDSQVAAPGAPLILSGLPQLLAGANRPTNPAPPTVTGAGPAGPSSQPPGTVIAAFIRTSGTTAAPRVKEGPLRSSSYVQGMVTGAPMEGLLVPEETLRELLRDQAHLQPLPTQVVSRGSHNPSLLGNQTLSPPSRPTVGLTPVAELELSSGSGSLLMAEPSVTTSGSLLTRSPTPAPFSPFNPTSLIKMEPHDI
Sequence of ETV5 (P41161 whole entry): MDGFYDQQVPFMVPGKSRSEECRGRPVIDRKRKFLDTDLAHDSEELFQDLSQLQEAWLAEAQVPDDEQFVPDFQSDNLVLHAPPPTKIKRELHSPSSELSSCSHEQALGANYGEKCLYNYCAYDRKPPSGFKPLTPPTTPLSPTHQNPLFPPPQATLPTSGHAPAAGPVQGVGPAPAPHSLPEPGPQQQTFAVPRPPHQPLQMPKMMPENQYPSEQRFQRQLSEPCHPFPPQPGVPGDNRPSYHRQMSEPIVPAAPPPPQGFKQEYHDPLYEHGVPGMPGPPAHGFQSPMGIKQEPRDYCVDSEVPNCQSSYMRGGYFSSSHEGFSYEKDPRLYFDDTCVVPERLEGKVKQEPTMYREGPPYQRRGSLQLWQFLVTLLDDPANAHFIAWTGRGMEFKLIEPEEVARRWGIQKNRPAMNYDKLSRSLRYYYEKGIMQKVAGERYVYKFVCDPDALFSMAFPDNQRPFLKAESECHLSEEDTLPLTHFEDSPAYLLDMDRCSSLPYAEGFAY

TTCTCG
binding signal (FLI1): 1.51 fold enrichment (6-mer frequency, TF over GST control)
binding signal (ELK1): 1.43 fold enrichment (6-mer frequency, TF over GST control)
binding signal (GABPA): 1.55 fold enrichment (6-mer frequency, TF over GST control)
binding signal (ERG): 1.38 fold enrichment (6-mer frequency, TF over GST control)
binding signal (ELF1): 1.36 fold enrichment (6-mer frequency, TF over GST control)
binding signal (EHF): 1.34 fold enrichment (6-mer frequency, TF over GST control)
binding signal (SPI1): 1.42 fold enrichment (6-mer frequency, TF over GST control)
binding signal (SPIB): 1.46 fold enrichment (6-mer frequency, TF over GST control)
binding signal (ELK3): 1.44 fold enrichment (6-mer frequency, TF over GST control)
binding signal (FEV): 1.35 fold enrichment (6-mer frequency, TF over GST control)
binding signal (ETV5): 1.29 fold enrichment (6-mer frequency, TF over GST control)
binding signal (HSF1): 4.96 fold enrichment (6-mer frequency, TF over GST control)
binding signal (SPIC): 1.32 fold enrichment (6-mer frequency, TF over GST control)
binding signal (ELF4): 1.51 fold enrichment (6-mer frequency, TF over GST control)
binding signal (ELK4): 1.5 fold enrichment (6-mer frequency, TF over GST control)
binding signal (ETV2): 1.4 fold enrichment (6-mer frequency, TF over GST control)
binding signal (ELF3): 1.57 fold enrichment (6-mer frequency, TF over GST control)
binding signal (CRX): 2.17 fold enrichment (6-mer frequency, TF over GST control)
binding signal (ETV1): 1.29 fold enrichment (6-mer frequency, TF over GST control)

Source: PMC7862700, “An all-to-all approach to the identification of sequence-specific readers for epigenetic DNA modifications on cytosine”
